This passage reports growth results from PubChem BioAssay (NCI).

The panel holds about 83,000 compounds, 20% with a hit somewhere; the sample as a whole holds those more often.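 Single-concentration screen, 48 h exposure, 96-well plates. Endpoint: percent growth. Below 10 = active.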 Unmarked numbers belong to inactive results. The source made the active and inactive calls.

Common to all, as to test: NCI-60 one-dose screen, 48 h (100 = growth as untreated, 0 = no growth, -100 = all killed)
Common to all, as to conditions: 10 µM unless noted

The test system of test [1] is HCT-15 colon.
The test system of test [2] is HT29 colon.
In test [3] the test system is SNB-75 CNS.
Test [4] concerns SNB-19 CNS.
Test [5] has as its system U251 CNS.
Test [6] has as its system PC-3 prostate.
Test [7] relates to SK-MEL-5 melanoma.
Test [8] has as its system UACC-62 melanoma.
For test [9], the system named is LOX IMVI melanoma.
Test [10] concerns SK-MEL-28 melanoma.

Regarding `NC(N)=Nc1ccc(Oc2cccc(NC(N)=Nc3ccc(Br)c(C(F)(F)F)c3)c2)cc1`, the growth is 83.1% in [1]; 40.1% in test [2]; 62.5% in test [3]; 10.2% in test [4]; 21.4% in test [5]; 4.3% (active) in [6]. The growth in test [7] was 36.8%; in test [8] it was 44.2%; in test [9], -58.9% (active); in test [10], 64.1%.
Regarding `O=C(CCn1c[n+](CC(=O)c2ccc(-c3ccccc3)cc2)c2ccccc21)Nc1cccc2cccnc12`, the growth in test [1] is 93.8%; in test [2], 51.8%; in test [3] it was 41%; in [4], 41.6%; in test [5], 42.9%; in test [6] it was 30.9%. The growth in test [7] is 20.8%; in test [8], 15.1%; in test [9], 57.9%; in [10], 38.9%.
For `CCNC(=O)N1CCc2cc(OC)c(OCCc3ccc(OC)c(N)c3)cc2C1c1ccc(C)cc1C` (stereo not given), the growth in test [1] was 10.4%; in test [2], 3.09% (active); in [3], 41.5%; in test [4], 30.1%; in test [5] it was 17.8%; in [6], 29.1%. The growth is -7.76% (active) in test [7], 24.2% in test [8], 6.47% (active) in [9] and 42.5% in test [10].
Turning to `O=C(Cn1cc(-c2ccccc2)nn1)Nc1nc(-c2ccc(Cl)cc2)cs1`, the growth in test [1] was 94.4%; in [2], 102%; in test [3], 103%; in test [4], 94.7%; in test [5] it was 105%; in test [6], 101%. Further, the growth in test [7] is 94.5%; in test [8] it was 76.1%; in test [9] it was 101%; in [10], 108%.
With `CCCn1cnc2c(c1=N)C(c1ccc(Cl)cc1)c1sc3c(C)cccc3c1O2` (stereo not given), the growth in test [1] was 13%; in test [2], 5.11% (active); in test [3], 26.7%; in test [4], 26.5%; in test [5], 19.4%; in test [6], 6.9% (active). In addition, the growth was 28.7% in test [7], 5.02% (active) in [8], 19.6% in test [9] and 60.9% in test [10].
Take `COc1ccc(/C=C(/C)c2ccc3ccc(OC)cc3[o+]2)c(O)c1`: the growth in [1] is 22.5%; in test [2] it was 44.7%; in test [3], 85.6%; in [4] it was 82.4%; in test [5] it was 84.6%; in test [6], 41.7%. The growth was 61.6% in test [7], 50.9% in test [8], -15.8% (active) in test [9] and 96% in test [10].
As to `CC1(C)[C@@H](O)CC[C@]2(C)[C@H]3CC[C@@H]4[C@H]5[C@H](C(=O)/C=C\c6ccc([N+](=O)[O-])cc6)CC[C@]5(O)CC[C@@]4(C)[C@]3(C)CC[C@@H]12`, the growth was 27.5% in test [1]; 46.1% in [2]; 42.1% in test [3]; 62.2% in test [4]; 69.9% in [5]; 47.9% in test [6]. For the same compound, the growth in test [7] is 75.8%; in test [8] it was 48.9%; in test [9], -7.58% (active); in [10], 46%.
Take `COc1cc(-c2nn(C(C)(C)C)cc2-c2ccnc(NCCCNS(=O)(=O)c3ccc(C)cc3)n2)ccc1Cl`: the growth in test [1] is 80.5%; in test [2], 78.3%; in test [3] it was 54.7%; in test [4], 100%; in [5] it was 92.3%; in test [6], 58.1%. Moreover, the growth was 83.1% in [7], 68.3% in test [8], 72.7% in [9] and 101% in test [10].
For `CNC(=O)c1cc(N2CCc3cc(NC(=O)Nc4ccc(Cl)c(C(F)(F)F)c4)ccc32)ccn1`, the growth in test [1] was 28%; in test [2] it was 61.2%; in test [3], 93.3%; in test [4], 61.4%; in test [5], 52.4%; in [6], 29%. For the same compound, the growth in test [7] was 46.6%; in [8], 51.8%; in [9] it was 64.7%; in test [10] it was 66.9%.
Regarding `O=S(=O)(NCCNc1nccc(-n2cnc3ccccc32)n1)c1ccc(Cl)cc1`, the growth in test [1] was 96.6%; in [2] it was 103%; in [3], 79.4%; in [4] it was 97.7%; in test [5], 102%; in test [6] it was 103%. Also, the growth in [7] is 99.4%; in test [8], 86.4%; in test [9], 93.5%; in test [10] it was 101%.
On to `NS(=O)(=O)c1ccc(Nc2nc(Nc3ccccc3)nc3nnc(SCC(=O)NC4CCCCC4)n23)cc1`, for which the growth in test [1] was 104%; in test [2], 113%; in test [3], 115%; in [4], 101%; in [5], 104%; in test [6], 98.5%. Moreover, the growth in [7] was 105%; in test [8], 92.3%; in [9] it was 101%; in test [10], 105%.
Regarding `CC[C@]12C=CCN3CC[C@@]4(c5cc(NC(=O)COc6cc(O)c7c(=O)cc(-c8ccccc8)oc7c6)c(OC)cc5N(C)[C@H]4[C@@](O)(C(=O)OC)[C@@H]1OC(C)=O)[C@@H]32`, the growth in test [1] is -69% (active); in test [2] it was -61% (active); in [3] it was -34.2% (active); in test [4], -54.3% (active); in [5] it was -87.5% (active); in [6], -88.7% (active). In addition, the growth in [7] was -90.9% (active); in test [8] it was -87.3% (active); in test [9], -93.2% (active); in test [10] it was -89% (active).
As for `Cn1cc(-c2nc(N)nnc2-c2c[nH]c3ccc(Br)cc23)c2cc(Br)ccc21`, the growth is 29.8% in test [1]; 14.1% in test [2]; 55.8% in test [3]; 43.1% in test [4]; 27.9% in test [5]; 20.2% in [6]. In addition, the growth is 42.9% in test [7], 27.4% in test [8], 44% in [9] and 60.1% in test [10].
Turning to `CCNC(=O)N1CCc2cc(OC)c(OCCc3ccc(OC)nc3)cc2C1c1ccc(C)cc1C` (stereo not given), the growth is 6.9% (active) in test [1]; 1.6% (active) in test [2]; 45.8% in [3]; 25.7% in test [4]; 11.1% in test [5]; 26.8% in test [6]. Moreover, the growth in test [7] is -31.6% (active); in test [8], 25.6%; in test [9] it was 3.95% (active); in test [10], 41.5%.
With `O=C(NNc1nc2cc(F)cc(F)c2n2cccc12)c1cnccn1`, the growth was 24.8% in test [1]; 26.2% in test [2]; 49.2% in test [3]; 25% in [4]; 16.2% in test [5]; 24.1% in test [6]. In addition, the growth in test [7] is 14.2%; in [8], 5.21% (active); in test [9], 5.06% (active); in test [10] it was 25.8%.
In the case of `C=C(C=O)[C@@H]1CC[C@]2(COC(C)=O)CC[C@]3(C)C(CC[C@@H]4[C@@]5(C)CC[C@H](OC(C)=O)C(C)(C)[C@@H]5CC[C@]43C)[C@@H]12` (stereo not given in full), the growth in test [1] is -42.7% (active); in [2], 4.87% (active); in [3], 32.1%; in test [4] it was 5.36% (active); in test [5] it was -50.7% (active); in test [6], 6.79% (active). Also, the growth is -96.9% (active) in test [7], -15.7% (active) in [8], -83.6% (active) in [9] and -42.8% (active) in test [10].
In the case of `Cc1nc2ncc(-c3ccc4ncnc(NCc5ccccc5)c4c3)cc2[nH]1`, the growth was 103% in [1]; 82.8% in test [2]; 13% in [3]; 67.7% in test [4]; 75.4% in test [5]; 40.8% in [6]. The growth is 82.8% in test [7], 64.3% in test [8], 41.3% in test [9] and 63.1% in test [10].
Consider `COc1cc(/C=C2\C(=O)Nc3cc(Cl)ccc32)ccc1OCc1ccc(F)cc1`, for which the growth in test [1] is 89%; in test [2] it was 105%; in test [3], 104%; in [4], 104%; in test [5] it was 111%; in test [6], 87%. Moreover, the growth in [7] was 99%; in [8] it was 88.8%; in [9], 93.5%; in test [10], 105%.
Turning to `C=C(C)[C@@H]1CC[C@]2(COP(=O)(OCC)OCC)CC[C@]3(C)[C@H](CC[C@@H]4[C@@]5(C)CCCNC(C)(C)[C@@H]5CC[C@]43C)[C@@H]12`, the growth in test [1] was 16.6%; in [2], 5.58% (active); in test [3], 37%; in test [4], 58.3%; in test [5], 37.4%; in test [6], 26.3%. Also, the growth in test [7] was 37.4%; in test [8], 80.3%; in test [9], -87.9% (active); in [10] it was -38.2% (active).
Turning to `C=CCOc1cccc(/C=C2\SC(=S)N(C3CC(=O)N(c4ccc(Br)cc4)C3=O)C2=O)c1` (stereo not given), the growth in test [1] is 97.5%; in [2], 115%; in test [3], 120%; in test [4], 96.5%; in test [5] it was 96.6%; in test [6], 93.1%. The growth in [7] was 101%; in [8], 86.8%; in test [9], 93.1%; in test [10], 96.6%.
As for `CC(=O)O[C@@H]1C(=O)N(c2cnccn2)[C@H]1c1ccccc1[N+](=O)[O-]`, the growth in [1] is 15.9%; in test [2] it was 2.42% (active); in [3], 21.5%; in test [4], 41.8%; in [5], -3.35% (active); in [6], 24.6%. Moreover, the growth in test [7] was -57.2% (active); in test [8], 30%; in [9] it was 6.26% (active); in test [10], 57.1%.
In the case of `O=C(/C=C/c1ccc(F)cc1)c1ccc(O)cc1`, the growth in [1] is 73.5%; in test [2] it was 93.2%; in test [3], 95.3%; in test [4] it was 91.4%; in test [5], 66.7%; in test [6] it was 95.4%. The growth in [7] was 94%; in test [8], 88%; in test [9], 63.3%; in test [10], 109%.
With `CC1(C)NCCC[C@]2(C)[C@H]3C/C(=N\O)C4[C@@H]5C[C@@](C)(CO)CC[C@]5(C)CC[C@@]4(C)[C@]3(C)CC[C@@H]12` (stereo not given in full), the growth was 93.1% in test [1]; 88.9% in test [2]; 75.1% in [3]; 96.6% in test [4]; 87.3% in [5]; 88.9% in test [6]. Besides, the growth in test [7] is 98.7%; in test [8], 95.2%; in [9], 101%; in [10], 103%.
